Test results reported in PubChem BioAssay (NCI).
This is part of a sample that, as a whole, favours compounds with a hit. Of some 83,000 tested, about 20% had one in any assay.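 Results are percent growth after 48 hours of single-concentration exposure. 100 means growth as in untreated cells, lower positive values show inhibition; negative values down to -100 show cell death.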 The source made the active and inactive calls. The calls were made as follows: active = growth percent below 10; inactive = the rest.

Experiments:
Test in all cases: NCI-60 one-dose screen, 48 h (100 = growth as untreated, 0 = no growth, -100 = all killed)
Conditions in all cases: 10 µM
HOP-92 NSCLC = tested on: HOP-92 NSCLC
K-562 leukemia = tested on: K-562 leukemia
MALME-3M melanoma = tested on: MALME-3M melanoma
RXF 393 renal = tested on: RXF 393 renal
UACC-257 melanoma = tested on: UACC-257 melanoma
LOX IMVI melanoma = tested on: LOX IMVI melanoma
SK-MEL-28 melanoma = tested on: SK-MEL-28 melanoma
SK-MEL-2 melanoma = tested on: SK-MEL-2 melanoma
SN12C renal = tested on: SN12C renal
TK-10 renal = tested on: TK-10 renal
CAKI-1 renal = tested on: CAKI-1 renal
A498 renal = tested on: A498 renal
RPMI-8226 leukemia = tested on: RPMI-8226 leukemia
BT-549 breast = tested on: BT-549 breast
MDA-MB-435 melanoma = tested on: MDA-MB-435 melanoma
HCC-2998 colon = tested on: HCC-2998 colon
OVCAR-3 ovarian = tested on: OVCAR-3 ovarian

Measured: growth

N#Cc1nc(-c2ccccc2)oc1N1CCC(S(=O)(=O)F)CC1
inactive: HOP-92 NSCLC 94.2% | K-562 leukemia 103% | MALME-3M melanoma 98.9% | RXF 393 renal 92.3% | UACC-257 melanoma 107% | LOX IMVI melanoma 104% | SK-MEL-28 melanoma 104% | SK-MEL-2 melanoma 120% | SN12C renal 100% | TK-10 renal 113% | CAKI-1 renal 100% | A498 renal 108% | RPMI-8226 leukemia 101% | BT-549 breast 108% | MDA-MB-435 melanoma 98.8% | HCC-2998 colon 104%

COC(=O)[C@H]1[C@@H](O)[C@@]2(O)c3c(OC)cc(OC)cc3O[C@@]2(c2ccc(OC)cc2)[C@@H]1c1ccccc1
active: HOP-92 NSCLC -12.5% | K-562 leukemia 2.1% | MALME-3M melanoma -21.8% | RXF 393 renal -20.3% | LOX IMVI melanoma -38.6% | SK-MEL-28 melanoma -19.2% | SK-MEL-2 melanoma -45.5% | SN12C renal -11.5% | TK-10 renal -11.9% | CAKI-1 renal -6.21% | A498 renal -31.4% | RPMI-8226 leukemia -9.7% | OVCAR-3 ovarian -9.22% | BT-549 breast -17.5% | MDA-MB-435 melanoma -11.1% | HCC-2998 colon 0.34%

CC1=C[C@H]2O[C@@H]3C[C@@H](O)[C@](C)([C@@]2(C)CC1)[C@@]31CO1
inactive: HOP-92 NSCLC 41.3% | K-562 leukemia 18.5% | MALME-3M melanoma 21% | RXF 393 renal 15.3% | LOX IMVI melanoma 13.6% | SK-MEL-28 melanoma 27.1% | SK-MEL-2 melanoma 22.6% | SN12C renal 25.4% | TK-10 renal 52.8% | A498 renal 39.2% | RPMI-8226 leukemia 29.3% | OVCAR-3 ovarian 38.9% | BT-549 breast 21.1% | MDA-MB-435 melanoma 21.1% | HCC-2998 colon 18.2%

COc1cc2c(O[C@@H]3OC[C@H](O)[C@H](O)[C@H]3O)c3c(c(-c4ccc5c(c4)OCO5)c2cc1OC)C(=O)OC3
inactive: K-562 leukemia 19.3% | MALME-3M melanoma 54.4% | RXF 393 renal 53.6% | UACC-257 melanoma 23.6% | SK-MEL-28 melanoma 40.8% | SK-MEL-2 melanoma 49% | SN12C renal 56.2% | A498 renal 15% | RPMI-8226 leukemia 89.8% | OVCAR-3 ovarian 80.2% | BT-549 breast 31% | MDA-MB-435 melanoma 39.5% | HCC-2998 colon 73.4%
active: LOX IMVI melanoma -57.7%

CC(=O)O[C@@H]1C[C@H]2O[C@@H]3C=C(C)CC[C@]3(C)[C@]1(C)[C@]21CO1
inactive: HOP-92 NSCLC 16.8% | SN12C renal 20.7% | TK-10 renal 66.6% | A498 renal 34.6% | OVCAR-3 ovarian 14.7%
active: K-562 leukemia 4.68% | MALME-3M melanoma 5.52% | RXF 393 renal 4.11% | LOX IMVI melanoma -41.5% | SK-MEL-28 melanoma -1.27% | SK-MEL-2 melanoma -3.89% | RPMI-8226 leukemia -14.7% | BT-549 breast -14.3% | MDA-MB-435 melanoma 2.02% | HCC-2998 colon 8.92%

CC1=C(CN(O)C(N)=O)C2=C(C)C3(CC3)[C@@](C)(O)C(=O)C2=C1
active: HOP-92 NSCLC -21.1% | MALME-3M melanoma -39.2% | RXF 393 renal -78.9% | UACC-257 melanoma -14.7% | LOX IMVI melanoma -27.6% | SK-MEL-28 melanoma -33% | SK-MEL-2 melanoma -47.8% | TK-10 renal -15% | CAKI-1 renal -3.78% | A498 renal -82% | OVCAR-3 ovarian -26.9% | BT-549 breast -24.5% | MDA-MB-435 melanoma -20.2% | HCC-2998 colon -53.2%
inactive: K-562 leukemia 95.4% | SN12C renal 15.4% | RPMI-8226 leukemia 91.5%

CC1=C(CCC=NNC(N)=O)C2=C(C)C3(CC3)[C@@](C)(O)C(=O)C2=C1
active: MALME-3M melanoma -71.1% | RXF 393 renal -93.6% | UACC-257 melanoma -62.1% | LOX IMVI melanoma -31.9% | SK-MEL-28 melanoma -48.8% | SN12C renal 1.73% | TK-10 renal -9.84% | CAKI-1 renal 0.975% | BT-549 breast -93.5% | MDA-MB-435 melanoma -27.9% | HCC-2998 colon -73.2%
inactive: K-562 leukemia 54.7% | RPMI-8226 leukemia 59.8%

C/C=C\C(=O)O[C@@H]1CC2O[C@@H]3C=C(C)C(=O)C[C@]3(C)[C@]1(C)[C@]21CO1
active: HOP-92 NSCLC -17.5% | K-562 leukemia -6.67% | MALME-3M melanoma -22.9% | RXF 393 renal -31.6% | LOX IMVI melanoma -56.3% | SK-MEL-28 melanoma -20.9% | SK-MEL-2 melanoma -43.2% | SN12C renal -6.14% | TK-10 renal -19.4% | A498 renal -30.2% | RPMI-8226 leukemia -31.2% | OVCAR-3 ovarian -3.17% | BT-549 breast -22.8% | MDA-MB-435 melanoma -34.3% | HCC-2998 colon -23.5%

CC1=C[C@H]2O[C@@H]3C[C@H]4OC(=O)/C=C\C=C\[C@H]([C@@H](C)O)OCC[C@@H](C)[C@H](O)C(=O)OC[C@@]2(CC1)[C@]4(C)[C@]31CO1
active: HOP-92 NSCLC -22% | K-562 leukemia -10.1% | MALME-3M melanoma -67.9% | RXF 393 renal -73.7% | LOX IMVI melanoma -79% | SK-MEL-28 melanoma -49.1% | SK-MEL-2 melanoma -53.2% | SN12C renal -19% | TK-10 renal -25.4% | A498 renal -80.6% | RPMI-8226 leukemia -28.7% | OVCAR-3 ovarian -18.2% | BT-549 breast -24.8% | MDA-MB-435 melanoma -85.2% | HCC-2998 colon -59.9%
